# Screens: PubChem, National Center for Advancing Translational Sciences (NCATS)
# A selection: hits, their analogues and other compounds. The true share with any hit is near 2.4%.
# FEN1 inh: qHTS Assay for the Inhibitors of Human Flap endonuclease 1 (FEN1); Recombinant FEN1 flap cleavage, fluorescence, 15 min; Potency, µM (top dose mostly 114 µM), without a hit: at the top dose activity change, negative = inhibition, actives largely listed as inhibitors; 390,000 compounds, 0.35% hits; AID 588795, 2011; further: on the % scale 0 is the no-effect control and ±100 the full control effect; nearly all actives have a fitted effect of over 65% in size
# Target sequence (P39748 whole entry, looked up): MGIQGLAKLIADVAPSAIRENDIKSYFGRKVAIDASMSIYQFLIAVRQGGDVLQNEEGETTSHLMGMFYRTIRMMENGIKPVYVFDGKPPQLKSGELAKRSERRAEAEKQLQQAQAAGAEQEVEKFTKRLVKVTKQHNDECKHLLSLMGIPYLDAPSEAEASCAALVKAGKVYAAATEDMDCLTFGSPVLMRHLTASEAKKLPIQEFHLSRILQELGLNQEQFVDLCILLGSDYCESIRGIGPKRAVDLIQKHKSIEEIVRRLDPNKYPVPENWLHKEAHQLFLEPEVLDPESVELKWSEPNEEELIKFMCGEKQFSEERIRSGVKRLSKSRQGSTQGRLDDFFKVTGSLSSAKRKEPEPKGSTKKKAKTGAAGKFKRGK
#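 Recombinant FEN1 (10 nM) was preincubated with pin-transferred compounds for 15 min at room temperature, then flap DNA substrate (50 nM final) was added. Plates were read at 0 and 15 min, and normalized concentration–response data were fitted to a four-parameter Hill equation.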
# POLK inh: qHTS for Inhibitors of Polymerase Kappa | DNA polymerase kappa (Homo sapiens), Q9UBT6 | purified Pol kappa, fluorescent DNA synthesis assay, 10 min | Potency, µM (titrated, usually from 107 µM), without a hit: at the highest dose activity, negative = inhibition, hits mostly inhibitors | 400,000 compounds, 0.53% hits | AID 588579, 2011; further: on the % scale 0 is the no-effect control and ±100 the full control effect
#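 Pol kappa 10 nM + cpd, 15 min RT; start w/ substrate 50 nM final; fluorescence kinetic read, 0 and 10 min. Neg ctrl: buffer, no enzyme.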
# WRN inhibitor: qHTS for Inhibitors of WRN Helicase. Bifunctional 3'-5' exonuclease/ATP-dependent helicase WRN (Homo sapiens), Q14191. WRN helicase unwinding, fluorescent forked duplex, kinetic. Potency, µM (series often up to 114 µM), inactives show top-dose activity change, negative = inhibition, most hits filed as inhibitors. 360,000 compounds, 0.46% hits. AID 651768, 2012; further: on the % scale 0 is the no-effect control and ±100 the full control effect; nearly all actives have a fitted effect of over 55% in size
#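 Screening of the MLSMR collection measured strand separation of a quenched forked DNA duplex (100 nM) by 20 nM WRN with 2 mM ATP, all final. Compounds were preincubated with enzyme 15 min at room temperature.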
# Pol iota inh: qHTS for Inhibitors of Polymerase Iota; DNA polymerase iota (Homo sapiens), Q9UNA4; Pol iota fluorescent replication assay, 10 min; Potency, µM (titrated, usually from 115 µM), for the others: at the highest dose activity, negative = inhibition, usual class: inhibitors; 390,000 compounds, 1% hits; AID 588590, 2011
#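 Fluorescent replication assay read twice, at 0 min and 10 min after adding 50 nM (final) substrate. Enzyme (10 nM) and compounds were first incubated 15 min at room temperature; enzyme-free buffer wells were negative controls.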
# Pol eta inh: qHTS for Inhibitors of Polymerase Eta | 390,000 compounds, 1.2% hits | recombinant Pol eta, fluorescent DNA replication assay | Potency, µM (series often up to 114 µM), without a hit: at the highest dose activity change, negative = inhibition, usual class: inhibitors | AID 588591, 2011; further: on the % scale 0 is the no-effect control and ±100 the full control effect
#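 Pol eta (10 nM) was preincubated with compounds for 15 min at room temperature, after which fluorescent replication substrate (50 nM final) was added to start the reaction. Fluorescence was read kinetically at 0 and 10 min.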
# Pol beta inh: qHTS Assay for Inhibitors of DNA Polymerase Beta; P06746; Pol beta primer extension/strand displacement, fluorescence kinetic; Potency, µM (top dose mostly 114 µM), without a hit: at the top dose activity change, negative = inhibition, usual class: inhibitors; 340,000 compounds, 1.3% hits; AID 485314, 2010; further: on the % scale 0 is the no-effect control and ±100 the full control effect
#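 Curves were derived by four-parameter Hill fits of normalized qHTS data. The kinetic fluorescent primer-extension read was taken at 0 and 10 min after 50 nM substrate, following a 15 min room-temperature preincubation of 10 nM enzyme with compounds.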
# The depositor's hits bear a star; ? = inconclusive; . = no result shown; [ ] = dose if it differs, or a comment. The call rests on the fitted dose curve; in most records, active means well fitted curve in the direction sought with a large enough effect; inconclusive means small, poorly fitted or top-dose-only effect, or another doubt; inactive means no such curve, though single readings can be large; an effect the other way counts as inactive or inconclusive. Potency means the concentration at half of the fitted maximal effect.
SMILES,FEN1 inh,POLK inh,WRN inhibitor,Pol iota inh,Pol eta inh,Pol beta inh
CCc1c(C)c2cc3c(c(C)c2oc1=O)OCN(CCc1ccccc1F)C3,0.1%,5.3%,.,6.1%,-19.6%,1.3%
COc1cc2c(NC3CCN(C(C)C)CC3)nc(N3CCCN(C)CC3)nc2cc1OCCOCCN(C)C,39.8µM*,-24.5%,.,?,.,.
CCCc1nc2sc3c(SCC(=O)NCc4ccco4)ncnc3c2c2c1CCC2,?,28.2µM*,39.8µM*,?,14.1µM*,10µM*
COc1ccccc1CN1CCC(CNC(=O)c2cnn(-c3ccc(Cl)cc3)c2C2CCN(C(=O)OC(C)(C)C)CC2)CC1,8.3%,-0.8%,.,14.1%,-24.4%,5.6%
COCCn1c(=O)c(C)nc2cnc(Nc3ccccc3)nc21,.,0.7%[60.1 µM],.,.,.,.
CC1=Nc2ccccc2/C1=C/c1sc(=S)n(-c2cccc(C(=O)O)c2)c1O,?,?,?,?,35.5µM*,-22.3%
O=C1N=C(N2CCN(c3ccccc3)CC2)S/C1=C/c1ccco1,-26.5%,?,-8.6%[11.6 µM],44.7µM*,-16.0%,?
Cc1ccc(C(=O)Nc2nc3nc(-c4ccccc4)cc(=O)n3[nH]2)cc1,13.9%,6.8%,-16.0%[11.6 µM],-2.2%,79.4µM*,11.6%
COc1ccc(C)c2sc(N(Cc3cccnc3)C(=O)COc3ccccc3)nc12,3.1%,-10.3%[60.1 µM],.,7.9%,-28.1%,?
C(COC1CC2CC1C1C2CC2OC21)OC1CC2CC1C1C2CC2OC21 (configuration not stated),-1.5%,-10.7%,1.3%,-10.3%,-19.2%,.
CC(C)(C)c1ccc(C(=O)Nc2nc3nc(-c4ccccc4)cc(=O)n3[nH]2)cc1,1.6%,-15.8%,.,?,-21.0%,44.7µM*
O=C(N/N=C/C=C/c1ccc2c(c1)OCO2)c1ccc([N+](=O)[O-])cc1,-0.5%,-14.7%,-12.6%,18.2%,4.2%,2.3%
COc1ccc(C(=O)c2ccc(O)cc2)c(O)c1O,.,2.24µM*,.,.,.,.
Cc1ccc(C)c(NC(=O)CSc2nc(-c3ccccc3)c(C#N)c(=O)[nH]2)c1,9.4%,-7.0%,.,?,-1.6%,56.2µM*
CC(=O)N1N=C(c2ccc(C)cc2)OC1c1ccc(Br)cc1 (configuration not stated),-11.4%,-14.6%,-6.7%[57.1 µM],62.2%,-5.3%,5.0%
Cc1cc(N2CCN(c3cccc(C)c3C)CC2)n2cnnc2n1,10.0%,-27.7%,.,?,-16.8%,0.159µM*
C#CCOCCOCCOCCNc1nc(N2CCN(C(=O)C(Cc3ccc(O)cc3)n3cc(C(N)CC(C)C)nn3)CC2)nc(N2CCN(C(=O)C(Cc3cc4ccccc4[nH]3)n3cc(C(N)Cc4ccc(O)cc4)nn3)CC2)n1 (configuration not stated),.,.,.,.,.,35.5µM*
N/C(=N\OC(=O)c1ccc2ccccc2c1)c1ccncc1,-0.4%,12.1%,6.3%,-24.6%,-5.2%,-0.8%
Cc1cccc(C)c1NC(=O)C(c1ccc(C#N)cc1)n1c(=O)c(-c2cc3ccccc3[nH]2)nc2ccccc21 (configuration not stated),.,.,-5.9%,.,.,.
COc1ccc(-c2noc(-c3ccc(NC(C)c4ccccc4)c([N+](=O)[O-])c3)n2)cc1OC (configuration not stated),-7.2%,-9.6%,.,54.9%,-18.4%,31.6µM*
O=C(CSc1c2c(nc3ccc(Cl)cc13)CCCC2)N1CCN(C(=O)c2ccco2)CC1,-12.3%,?,-14.3%[57.1 µM],20µM*,-5.7%,.
COc1cc(/C=N\Nc2nncn2N)ccc1OC(C)=O,-12.8%,-27.0%,0.4%[11.6 µM],7.08µM*,-10.3%,16.9%
CCn1cc(C(=O)Nc2ncccc2O)c(=O)c2cc(F)c(N3CCN(C(=O)c4ccco4)CC3)cc21,-3.3%,-28.7%,-2.0%[11.6 µM],70.8µM*,-2.2%,-19.6%
O=C(O)c1cccc(N2C(=O)c3ccc(C(=O)c4cccc([N+](=O)[O-])c4)cc3C2=O)c1,-6.5%,-39.6%,-6.8%,-29.4%,56.2µM*,-8.9%
Cc1cccc(-c2nc(Cn3c(SCc4cc(C)ccc4C)nc4ccncc43)c(C)o2)c1,3.2%,-8.7%,.,-2.6%,-14.3%,5.9%
SMILES,FEN1 inh,POLK inh,WRN inhibitor,Pol iota inh,Pol eta inh,Pol beta inh
Cc1[nH]c2ccccc2c1/C=N/NC(=O)c1cccc(Br)c1,-9.1%,-8.3%,-13.9%,41.7%,?,?
Fc1cccc2sc(Nc3nnc(-c4ccco4)o3)nc12,-25.4%,-27.9%,?,?,?,17.8µM*
O=C(O)CCc1ccc(-c2ccc(Cl)cc2)n1Cc1ccco1,-0.7%,-1.6%,-17.9%,43.3%,?,?
C#CCOCCOCCOCCNc1nc(N2CCN(C(=O)[C@H]([C@@H](C)CC)n3cc([C@@H](N)CC(C)C)nn3)CC2)nc(N2CCN(C(=O)[C@H](CCCCN)n3cc([C@@H](N)CC(C)C)nn3)CC2)n1,-4.2%,-18.2%,-1.1%,14.1µM*,-7.6%,44.4%
C/C(=N\O)c1ccc2c(c1)CC(C)O2 (configuration not stated),1.7%,7.7%,13.0%,-20.1%,-13.7%,3.0%
C[C@@H]1CN([C@@H](C)CO)C(=O)CCCn2nncc2CO[C@@H]1CN(C)C(=O)Nc1ccc(C(F)(F)F)cc1,.,.,2.7%,.,-6.6%,.
Cc1cc(Nc2ccc(Cl)cc2)n2cnnc2n1,-10.6%,-15.0%,.,2.7%,-13.8%,-9.5%
OCCN1CCN(c2ncnc3c2ncn3[C@H]2CN(Cc3ccc4c(c3)OCO4)C[C@@H](CO)O2)CC1,.,.,-2.2%,.,.,.
COc1ccc(-c2nc3sc(CCNS(=O)(=O)c4ccccc4)c(C)n3n2)cc1,-4.1%,-5.7%[60.1 µM],.,26.0%,-9.0%,-9.8%
COc1ccc(NC(=S)NC(NC(=O)CCl)C(Cl)(Cl)Cl)c([N+](=O)[O-])c1 (configuration not stated),-29.1%,-15.2%,6.0%,?,50.1µM*,-7.0%
COc1ccc(/C=C2\SC(=S)N(C(C(=O)O)c3ccccc3)C2=O)c(OC)c1 (configuration not stated),-3.6%,-9.2%,-8.5%,?,-22.8%,-5.3%
NC(=O)C1Cc2ccccc2CN1S(=O)(=O)c1cccs1 (configuration not stated),-6.8%,6.2%,1.8%,35.2%,-16.3%,3.9%
C1CCC(C(C[C@@H]2CCCCN2)C2CCCCC2)CC1,.,-6.1%[12 µM],.,.,.,.
CC(C)C1Cc2[nH]c(=S)[nH]c(=O)c2C(c2ccc(F)cc2)O1 (configuration not stated),.,.,-9.3%,.,.,.
COCCCN1C(=O)C(CC(=O)NC2CCCC2)CC(C(=O)N(C(C)C)C(C)C)=C1C (configuration not stated),.,.,-3.0%,.,.,.
Cc1cc2cc3c(=O)[nH]c(=O)cc-3n(CC(O)C(O)C(O)CO)c2cc1C (configuration not stated),.,.,56.2µM*,.,?,.
O=c1/c(=C/c2ccco2)sc2n1CN(c1ccccc1)CN=2,-4.7%,-5.4%,-8.5%,?,-10.6%,2.1%
COC(=O)c1cc(O)cc(OC)c1C(=O)c1c(O)cc(C)cc1O,-2.8%,?,-5.9%[11.6 µM],70.8µM*,35.5µM*,?
